Measurements: the supplement of paper PMC13380429

System: Vero E6 infected with SARS-CoV-2
Test: inhibition of SARS-CoV-2 cytopathic effect; higher = more antiviral protection, active = above 15
Conditions: 48 h

Measured: inhibition of SARS-CoV-2 cytopathic effect

CC[C@H]1OC(=O)C[C@@H](O)[C@H](C)[C@@H](O[C@@H]2O[C@H](C)[C@@H](O[C@H]3C[C@@](C)(O)[C@@H](O)[C@H](C)O3)[C@H](N(C)C)[C@H]2O)[C@@H](CC=O)C[C@@H](C)C(=O)/C=C/C(C)=C/[C@@H]1CO[C@@H]1O[C@H](C)[C@@H](O)[C@@H](OC)[C@H]1OC
inactive: 1 nM -4.49% | 8.33 nM -1.15% | 100 nM -2.1% | 833.33 nM -0.46% | 10000 nM 4.02%

Cc1cc(N2CCOCC2)ccc1Nc1nc(NC2CCCCC2)c2nc[nH]c2n1
inactive: 1 nM -1.92% | 8.33 nM 1.08% | 100 nM -7.66% | 833.33 nM 3.17% | 10000 nM 0.7%

CN1C(CSCC(F)(F)F)Nc2cc(Cl)c(S(N)(=O)=O)cc2S1(=O)=O (stereo not given) [polythiazide]
inactive: 1 nM -0.4% | 8.33 nM 0.91% | 100 nM 3.31% | 833.33 nM -0.95% | 10000 nM -1.62%

O=C(O)C(O)C(O)C(=O)O (stereo not given) [tartaric-acid]
inactive: 1 nM -3.77% | 8.33 nM -4.25% | 100 nM -5.86% | 833.33 nM -1.6% | 10000 nM -0.64%

C[C@@H]1CCCN1CCc1cc2cc(-c3ccc(C#N)cc3)ccc2o1
inactive: 1 nM -2.35% | 8.33 nM -2.18% | 100 nM 1.55% | 833.33 nM -0.35% | 10000 nM 4.34%

CC(C)NCC(O)COc1cccc2[nH]c3ccccc3c12 (stereo not given) [carazolol]
inactive: 1 nM 1.76% | 8.33 nM -2.21% | 100 nM -1.61% | 833.33 nM 0% | 10000 nM -4.08%

O=C(NCC1(N2CCN(c3ccccc3)CC2)CCOCC1)c1cccnc1Sc1ccccc1
inactive: 1 nM -0.72% | 8.33 nM 1.47% | 100 nM 1% | 833.33 nM -2.18% | 10000 nM 0.86%

C[C@H]1C[C@H]2[C@@H]3CCC4=CC(=O)C=C[C@]4(C)[C@@]3(Cl)[C@@H](O)C[C@]2(C)[C@@]1(O)C(=O)CO [beclomethasone]
inactive: 1 nM -6.12% | 8.33 nM -1.77% | 100 nM 0.28% | 833.33 nM -4.99% | 10000 nM -2.5%

CO[C@H]1CC[C@H](N(c2cc(C3=CCCCC3)sc2C(=O)O)C(=O)[C@H]2CC[C@H](C)CC2)CC1
inactive: 1 nM 0.5% | 8.33 nM 0.07% | 100 nM -0.07% | 833.33 nM 0.31% | 10000 nM 0.21%

CO/N=C(\C(=O)N[C@@H]1C(=O)N2C(C(=O)O)=C(COC(N)=O)CS[C@H]12)c1ccco1
inactive: 1 nM -0.51% | 8.33 nM 1.54% | 100 nM 0.59% | 833.33 nM 0.24% | 10000 nM -0.24%

NS(=O)(=O)c1cc(-c2nnn[nH]2)c(NCc2cccs2)cc1Cl [azosemide]
inactive: 1 nM 2.38% | 8.33 nM -0.55% | 100 nM 3.16% | 833.33 nM 9.99% | 10000 nM -3.43%

COc1cc(OC)c(OC)cc1C=O [asaraldehyde]
inactive: 1 nM -1.46% | 8.33 nM -1.92% | 100 nM -1.24% | 833.33 nM -1.97% | 10000 nM 0.07%

Cc1cccc(OCC(O)CNC(C)(C)C)c1C (stereo not given) [xibenolol]
inactive: 1 nM -3.23% | 8.33 nM -1.82% | 100 nM -0.78% | 833.33 nM -1.76% | 10000 nM -5.66%

CN1CCN(c2cccc(Nc3nc4c(-c5ccc(S(C)(=O)=O)cc5)cccn4n3)c2)CC1
inactive: 1 nM -0.26% | 8.33 nM 0.06% | 100 nM 0.85% | 833.33 nM -0.58% | 10000 nM -4.01%

O=C1NCCNC1c1cccs1 (stereo not given) [tenilsetam]
inactive: 1 nM 3.34% | 8.33 nM 0.52% | 100 nM -1.98% | 833.33 nM -2.12% | 10000 nM -1.68%

CC[C@H](C)[C@H](N)C(=O)O [isoleucine]
inactive: 1 nM -1.51% | 8.33 nM -4.12% | 100 nM -0.12% | 833.33 nM 0.05% | 10000 nM 1.97%

O=C(NNc1nc2cc(F)ccc2n2cccc12)c1cnccn1
inactive: 1 nM -2.31% | 8.33 nM 0.82% | 100 nM 0.63% | 833.33 nM 0.71% | 10000 nM -4.33%

CC(C)C[C@@H](NC(=O)[C@H](Cc1ccccc1)NC(=O)CNC(=O)[C@@H](C)NC(=O)[C@@H](N)Cc1ccc(O)cc1)C(=O)O
inactive: 1 nM -0.21% | 8.33 nM 3.3% | 100 nM 1.72% | 833.33 nM 2.13% | 10000 nM 0%
